# Not all results are given here.
# aSyn UTR act = Activators via SNCA 5'UTR binding, MLPCN | alpha-synuclein 5'UTR reporter, activators screen | 300,000 tested, 7.1% active | activity score, % (tested at 7.5 µM), hits read low; in the data active = activity score below about -60%
# An asterisk follows results filed as active.
SMILES,aSyn UTR act
O=C(Nc1ccc2nsnc2c1)N1CCCCCC1,-98*
CC(OC(=O)CNC(=O)c1ccccc1F)C(=O)Nc1nc(-c2ccccc2)cs1 (stereo not given),-104*
Cc1ccccc1OC(C)C(=O)Nc1ccc2c(c1)OCCO2 (stereo not given),-71*
Brc1ccc(Sc2cnc3ccccc3n2)cc1,-77*
CC1CCc2c(sc(/N=C/c3ccco3)c2C(N)=O)C1 (stereo not given),-125*
O=C(Nc1nc2ccccc2s1)c1cc(-c2ccccc2)nn1-c1ccccc1,-137*
CN1CCN(c2ccc(NC(=S)NC(=O)/C=C/c3ccco3)cc2)CC1,-147*
Cc1ccc(C(=O)Cn2cnc3ccccc3c2=O)cc1C,-155*
CC1(C)Cc2c(sc(NC(=O)c3ccccc3)c2C(=O)O)CO1,-74*
Cc1cccnc1NC(=S)NC(=O)c1oc2ccccc2c1C,-226*
CN(C)S(=O)(=O)Oc1cccc(C(=O)Nc2ccccc2Cl)c1,-91*
CN(Cc1nc(-c2cccc(Cl)c2)no1)C1CCOCC1,-121*
CC(=O)Nc1ccc(S(=O)(=O)Nc2nc3ccccc3nc2Nc2ccc3ccccc3c2)cc1,-133*
O=C(CSCc1ccccc1)Nc1ccc2c(c1)OCO2,-154*
CCCSc1nnc(Nc2ccccc2C)s1,-96*
Cn1nnc2cc(NC(=O)Nc3cccc(Cl)c3)ccc21,-151*
Cn1cnc2cc(NC(=O)COc3ccccc3)ccc21,-117*
N#CCC(=O)N/N=C\c1ccc(OC/C=C/c2ccccc2)cc1,-146*
c1ccc2c(c1)NC1(CCCCCC1)n1c-2nc2ccccc21,-142*
CC(C)(C)CC(=O)Nc1cccc(-c2cn3cccnc3n2)c1,-107*
O=C(CSc1nnc2ccc3ccccc3n12)N1CCOCC1,-94*
O=C(Nc1ccc(Br)cn1)c1ccc(Cl)s1,-167*
CC(C)c1ccc(NC(=O)c2ccccc2NC(=O)C2CCCCC2C(=O)O)cc1 (stereo not given),-121*
CCSc1nnc(NC(=O)c2cc(C)oc2C)s1,-161*
COc1cc(OC)cc(C(=O)NCC(=O)Nc2ccc(-c3ccccc3)cc2)c1,-195*
SMILES,aSyn UTR act
C=CCN=c1scc(-c2ccccc2)n1/N=C/c1ccccn1,-68*
CC1CCCCN1S(=O)(=O)c1ccc(C(=O)Nc2sccc2C(N)=O)cc1 (stereo not given),-106*
Cc1ccc(N2C(=O)c3ccc(N)cc3C2=O)cc1C,-131*
COc1ccc(CN=Cc2[nH]c3ccc(Br)c(Cl)c3c2O)cc1,-78*
CCCS(=O)(=O)c1nc(S(=O)(=O)c2ccc(C)cc2)c(N2CCC(C(N)=O)CC2)s1,-75*
CCCOc1ncnc2c1sc1nc3c(cc12)COC(C)(C)C3,-112*
Cc1cccc(-c2cnn(-c3ccccc3)c2N)c1,-129*
CC(C)(C)c1nnc(NC(=O)c2ccc3c(c2)OCO3)s1,-191*
CC(=O)c1c(C)[nH]c(C(=O)Nc2ccc(F)cc2F)c1C,-111*
O=[N+]([O-])c1ccc(N2CCN(c3ccccc3)CC2)nc1,-76*
CCn1ccc(C(=O)Nc2cccc(Cl)c2)n1,-159*
Cc1ccc(NC(=O)n2ncc3c(C)cccc32)c(C)c1,-108*
O=C(N/N=C/c1cccnc1)c1ccc2c(c1)OCCO2,-82*
Cc1[nH]n(-c2ccccc2)c(=O)c1C=NCc1ccco1,-114*
CCOC(=O)c1c(NC2=NS(=O)(=O)c3ccccc32)sc2c1CCCCC2,-63*
COc1cccc(C2=N/C(=C\N(C)C)C(=O)O2)c1,-133*
O=C(NC1CCCCC1)C(c1cccnc1)N(C(=O)CCl)c1cccc(Cl)c1 (stereo not given),-81*
O=C(Nc1ccc2c(c1)OCO2)N1CCN(c2ncccn2)CC1,-111*
CC(=O)c1ccc(NC(=S)N2CCCC(CO)C2)cc1 (stereo not given),-82*
COCCN=C1NN=C(c2ccc(C)c([N+](=O)[O-])c2)CS1,-108*
Cc1cc(C(=O)N/N=C/c2ccc(C)o2)c2ccccc2n1,65
S=C(NCCc1ccccc1)NC1CCCCCC1,-114*
Cc1cccc(NC(=O)c2c(O)c3ccccc3n(C)c2=O)c1,-141*
Cc1nc(Nc2ccccc2)sc1C(=O)c1ccccc1,-68*
Cc1ccc(/C=C/C2=NN(C)C(=O)CC2)cc1,-104*
SMILES,aSyn UTR act
O=C(Nc1ccc2c(c1)OCO2)Nc1ccccn1,-86*
O=C(CCc1nnc(C2CCCCC2)o1)N1CCN(c2ccccc2F)CC1,-112*
CCN(CC)c1ccc(-c2nn3c(-c4n[nH]c5c4CCC5)nnc3s2)cc1,72
Cc1ccc2oc(Nc3nc(C)cc(C)n3)nc2c1,-163*
COc1ccc(C2c3ccc4ccccc4c3Oc3ncn(CCN4CCOCC4)c(=N)c32)cc1OC (stereo not given),105
O=C(/C=C/c1ccco1)Nc1nc(-c2ccccn2)cs1,-79*
N/C(=N\N=C\c1ccc(O)c(O)c1)c1nonc1N,-130*
O=C(NCCSCc1ccco1)Nc1ccc(Cl)cc1,-134*
CSc1ccc(N2C(=O)NC3(CCCCC3)C2=O)cc1,-111*
O=C(Nc1ccc([N+](=O)[O-])cc1)Nc1ccon1,74
[O-]/C(=C(\C(=S)Nc1ccc(SC(F)F)cc1)[n+]1ccccc1)c1ccc(Cl)cc1Cl,-72*
CCn1c(C)nc2cc(C(=O)NNC(=S)Nc3ccccc3Cl)ccc21,-110*

# Screening results (PubChem)
